An excerpt weighted towards active compounds, which were near 1.3% of everything screened.
Mito fusion act = blocks mitochondrial division or promotes mitochondrial fusion | 320,000 compounds, 0.23% hits | AID 485298 | S. cerevisiae fusion-defective mutant growth rescue, CellTiterGlo 48 h | Potency, µM (doses to about 46.1 µM), usual class: activators; further: nearly all actives have a fitted effect of over 45% in size
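Growth-rescue viability read-out: after 48 h at the non-permissive 37C in glycerol/ethanol YPEG, yeast mitochondrial fusion mutants are measured by CellTiterGlo luminescence; compounds (23 nl pinned per well) restoring growth score as division inhibitors or fusion activators.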
p53 reactivation = mutant p53 re-activation in reporter cells; Potency, µM (series often up to 92.2 µM), most hits filed as activators; H1299 p53-A138V BP100-luciferase reporter, luminescence, 24 h; 320,000 compounds, 0.063% hits; further: nearly all actives have a fitted effect of over 45% in size
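p53-null H1299 cells stably carrying temperature-sensitive p53-A138V and a BP100-luciferase reporter were pinned with compounds (4-point, 1:5 series) and held 24 hrs at 37 deg C. Luminescence was read 10 min after detection reagent.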
TCR activator = activators of T cell receptors; primary human leukocytes, anti-CD3, IL-2 HTRF, 48 h; Potency, µM (top dose mostly 9.22 µM), most hits filed as activators; 330,000 tested, under 10 active
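Compounds are tested in HTS on primary human leukocytes co-incubated with a-CD3 beads for 48 hr. IL-2 output is measured by time-resolved FRET.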
IL-2 act = activators of IL-2; IL-2 activation reporter assay, cell-based qHTS; stimulated with anti-CD3/CD4/CD28 beads; in transgenic mouse T cells; activation, % (series mostly up to about 46 µM); 360,000 compounds, 0.065% hits; in the data active means activation above about 50%; inconclusive means mostly about 30% to 49%
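Quantitative HTS in unstimulated transgenic mouse T cells, with memory T cells as non-tolerant control and PMA/ionomycin as tolerance-bypass control. Compound pretreatment lasted 60 minutes before 18 h bead stimulation; EGFP/DsRed fluorescence read.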
BRCA1 expr act = BRCA1 expression activation | 380,000 compounds, 1.1% hits | MCF7-BRCA1-FFLuc reporter, luminescence, 48 h; response scale: scaled: vehicle 0%, 10 µM genistein 100% | Potency, µM (top dose mostly 46.1 µM), usual class: activators; further: nearly all actives have a fitted effect of over 80% in size
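MCF7-BRCA1-FFLuc, 2000 cells/well; 2 h attach, 37 °C/5% CO2; compound 48 h; luciferase substrate 15 min; luminescence end-point. Norm. to genistein 10 microM max activation and DMSO; concentration-response curves fitted.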
Hits are given with their value; 0 = inactive; ? = inconclusive; - = no result given. Unless noted, the call rests on the fitted dose curve; in most records, active means well fitted curve in the direction sought with a large enough effect; inconclusive means small, poorly fitted or top-dose-only effect, or another doubt; inactive means no such curve, though single readings can be large; an effect the other way counts as inactive or inconclusive.

SMILES	Mito fusion act	p53 reactivation	TCR activator	IL-2 act	BRCA1 expr act
CC(C)Sc1nc(N)nc(-c2cccs2)c1C#N	?	0	0	0	4µM
O=c1[nH]cnc2c1ncn2[C@H]1C[C@H](O)[C@@H](CO)O1	-	-	-	-	0
CCOc1ccc(NC(=O)c2cnccn2)cc1	0	?	0	0	0
COc1ccc(-c2csc(NCc3ccco3)n2)cc1C	0	?	0	0	6.31µM
CN(C)/[N+]([O-])=N/Oc1ccc([N+](=O)[O-])cc1[N+](=O)[O-]	-	-	-	-	0
Cc1ccc(OCc2ccccc2C)c([N+](=O)[O-])n1	0	0	0	0	0
Cc1ccc(SCc2cn3cccnc3n2)cc1	0	?	0	0	11.2µM
O=C(Nc1ccc2c(c1)OCCO2)Nc1ccc2c(c1)OCO2	0	0	0	0	0
Cc1ccc(OCc2cc(C(=O)N(CCO)Cc3cccs3)no2)cc1C	0	0	-	0	11µM
C=C1C=C(C)n2ncc(C(=O)Nc3ccc(F)cc3F)c2N1	-	-	-	-	0
Cn1c(/C(C#N)=C/c2ccc(O)cc2)nc2ccccc21	0	0	0	0	11.2µM
O=C(COc1ccccc1C(=O)Nc1cccnc1)Nc1ccc(Br)cc1	-	-	-	-	0
O=C(Cn1nnc(-c2ccccc2F)n1)N1CCCCC1	0	0	0	0	8.9µM
O=C(C[n+]1cccc(Br)c1)c1ccc2c(c1)CCCC2	-	-	-	-	0
Nc1cc(C2CCCC2)nn1-c1ccccc1	0	0	0	0	10µM
CCC(C)NC(=O)C1CCCN(c2nc(C)cc(OC)n2)C1 (stereo not given)	0	0	0	0	0
Cc1ccc2oc(-c3ccc(C)c(NC(=O)COc4ccc(Cl)cc4C)c3)nc2c1	-	-	-	-	0
Cc1cc(C(=O)Nc2ccc(N3CCCC3)c(Cl)c2)ccc1[N+](=O)[O-]	0	0	0	0	10µM
c1ccc(-c2ccc(-n3ccnc3)cc2)cc1	0	?	0	0	10µM
S=C(NCc1ccco1)Nc1ccc(Cl)cc1Cl	0	?	0	0	7.9µM
COc1nc(NCc2cccnc2)nc(NC2CCCCC2)n1	12.6µM	0	0	0	?
CN(CC1CCOCC1)C(=O)c1ccc2nc(Cc3cccc(Cl)c3)oc2c1	0	0	0	0	0
CCOc1ccc(Nc2nc3ccccc3n2C)cc1	-	-	0	0	2.51µM
Brc1cccc[n+]1Cc1ccccc1C[n+]1ccccc1Br	-	-	-	-	0
O=C(NNC(=O)c1ccccc1Br)c1ccccc1Cl	0	0	0	0	0
SMILES	Mito fusion act	p53 reactivation	TCR activator	IL-2 act	BRCA1 expr act
CCN1CCN(CCC(=O)Nc2ccc(C)cc2)CC1	0	0	0	0	0
Cc1nc(Nc2ccc(S(N)(=O)=O)cc2)sc1C(=O)Nc1ccccc1	0	0	0	0	0
CCCc1noc(-c2ccc(-c3ccccc3)cc2)n1	0	?	0	0	8.9µM
CCCCCc1ccc(-c2ccc(/C=C/C(=O)O)cc2)nc1	12.6µM	0	0	0	0
O=C(NCCc1cccs1)c1cccs1	0	?	0	0	6.31µM
Cc1ccc(NC(=S)c2ccccc2)cc1	0	?	0	0	1.26µM
CN(C)c1ccc(-c2nnc(SCC(=O)NCc3ccco3)n2C)cc1	-	-	-	-	0
Cc1nc(-c2ccc(NC(=O)c3ccc(Br)o3)cc2)cs1	0	0	0	0	11µM
CCCC(=O)Nc1ccc(C(=O)COC(=O)C2CC2)cc1	-	?	0	0	10µM
COc1ccc(N=Cc2nc(-c3ccccc3)oc2OC(=O)c2ccccc2)cc1	0	?	0	0	6.3µM
CCc1cc(C(=O)NNC(=S)Nc2ccccc2C)cs1	0	?	0	0	10µM
Cc1ccc(NC(=O)CCOc2ccccc2)cc1	0	?	0	0	7.1µM
Cc1cccc(-n2c3nc(=O)[nH]c(=O)c-3cc3ccc(Cl)cc32)c1C	-	-	-	-	0
O=C(C1CCN(S(=O)(=O)N2CCOCC2)CC1)N1CCN(c2ccc(F)cc2)CC1	35µM	0	0	0	0
COC(=O)Nc1ccc(OCc2ccccc2)cc1	0	0	0	0	13µM
Cn1nnnc1Sc1ncnc2scc(-c3ccc(F)cc3)c12	0.794µM	0	0	0	0
Cc1nn2c(-c3ccccc3)ccnc2c1-c1ccccc1	0	?	0	0	7.1µM
CCN(CC)c1ccc(NC2CC(=O)N(CCc3ccc(OC)cc3)C2=O)cc1 (stereo not given)	0	0	0	125.2	0
CCOc1nc(C#N)nc(N(c2ccccc2)c2ccccc2)n1	-	-	-	-	0
COc1ccc(-c2nc(-c3ccccc3)c(-c3cc([N+](=O)[O-])ccc3C)[nH]2)cc1OC	0	0	0	0	0
CCCCOC(=O)c1ccc(Nc2ncnc3nc[nH]c23)cc1	0	0	0	0	10µM
N#CCC(=O)N/N=C\c1ccccc1OC/C=C/c1ccccc1	0	?	0	0	2.51µM
CCOC(=O)Cn1c(=O)c(-c2cc(Br)ccc2N)nc2ccccc21	0	0	0	151.8	0
O=C(NCc1ccccc1)c1cnc2n(c1=O)CCS2	0	0	0	0	0
COc1ccc([C@H]2CC(=O)C=C(c3cccc(Cl)c3)C2)cc1	?	0	0	0	0
SMILES	Mito fusion act	p53 reactivation	TCR activator	IL-2 act	BRCA1 expr act
Cc1ccc(-c2nnc(-c3cccnc3)o2)cc1	0	?	0	0	4.5µM
COc1cccc2cc(C(=O)Nc3ccc(CC(=O)O)cc3)c(=O)oc12	-	-	-	-	0
Cn1c(SCc2ccccc2)nnc1-c1c[nH]c2ccccc12	0	0	0	0	11µM
O=C(NCc1cccs1)c1csc2c1CCCCC2	0	0	0	0	0
Cc1ccnc(SCC(=O)c2cccs2)n1	0	0	0	0	2.5µM
O=C(Nc1nc(-c2ccccc2)cs1)c1ccco1	0	0	0	0	7.1µM
COc1cccc(-c2ccc3ncnc(NCc4cccc(F)c4)c3c2)c1	0	-	-	-	-
COc1ccc(-n2c(SCc3ccccc3F)nc3c([nH]c4ccccc43)c2=O)cc1	-	-	-	-	0
COc1ccc(Cn2c(CO)cnc2SCc2cccc(C)c2)cc1	-	-	-	-	0
Clc1ccccc1OCc1nc(-c2ccncc2)no1	0	?	0	0	5.01µM
COc1ccccc1NC(=O)CSc1nc2c(oc3ccccc32)c(=O)n1-c1ccc(C)cc1	-	-	-	-	0
O=C(NNc1ccc(F)cc1F)c1cccs1	-	-	-	-	0
O=C(O)CCC(=O)Nc1ccccc1C(=O)NCCc1ccccc1	0	?	0	0	8.9µM
CC(C)C1Cc2[nH]c(=O)c(C(=O)O)cc2CO1 (stereo not given)	0	?	0	0	8.91µM

Assay outcomes (PubChem)
